# B1: unnamed (peptide)
# chain: VPKEPAPAPPPEPDM
# B2: unnamed (peptide)
# chain: QLMKNLPKIPLLNDI
# What was measured:
# Experiment in all cases: SPOT peptide array binding signal intensity (averaged, normalized) (arbitrary units (background-subtracted, floor 0; scale differs between SH3 domains)); higher = stronger binding of the SH3 domain to the peptide
# SpBzz1-D2 = molecular target: SpBzz1-D2
# In short: (§1)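 Binding signal is given in arbitrary units that differ between domains and is the normalized, background-subtracted spot intensity averaged across replicates. Each GST-SH3 fusion from one of four yeast species was made in E. coli BL21(DE3), purified on glutathione Sepharose and incubated at 10 μg/ml overnight at 4°C on cellulose-bound synthetic 15-mer peptides in which cysteines were replaced by serines. Detection used anti-GST antibody, an HRP anti-mouse secondary and luminol, followed by imaging and Genespotter quantification.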
# SpCyk3 = molecular target: SpCyk3
# In short: as §1
# SpHof1 = molecular target: SpHof1
# In short: as §1
# SpHof1-2 = molecular target: SpHof1-2
# In short: as §1
# SpHof1-3 = molecular target: SpHof1-3
# In short: as §1
# SpHse1 = molecular target: SpHse1
# In short: as §1
# SpLsb1 = molecular target: SpLsb1
# In short: as §1
# SpLsb4 = molecular target: SpLsb4
# In short: as §1
# SpMyo1 = molecular target: SpMyo1
# In short: as §1
# SpNbp2 = molecular target: SpNbp2
# In short: as §1
# SpPex13 = molecular target: SpPex13
# In short: as §1
# SpRvs167 = molecular target: SpRvs167
# In short: as §1
# SpSla1-D1-D2 = molecular target: SpSla1-D1-D2
# In short: as §1
# SpSla1-D3 = molecular target: SpSla1-D3
# In short: as §1
# AgAbp1 = molecular target: AgAbp1
# In short: as §1
# AgBbc1 = molecular target: AgBbc1
# In short: as §1
# AgBem1-D1 = molecular target: AgBem1-D1
# In short: as §1
# AgBzz1-D1 = molecular target: AgBzz1-D1
# In short: as §1
# AgBzz1-D2 = molecular target: AgBzz1-D2
# In short: as §1
# AgCyk3 = molecular target: AgCyk3
# In short: as §1
# AgFus1 = molecular target: AgFus1
# In short: as §1
# AgHof1 = molecular target: AgHof1
# In short: as §1
# AgHse1 = molecular target: AgHse1
# In short: as §1
# AgLsb1 = molecular target: AgLsb1
# In short: as §1
# AgLsb4 = molecular target: AgLsb4
# In short: as §1
# AgMyo5 = molecular target: AgMyo5
# In short: as §1
# AgNbp2 = molecular target: AgNbp2
# In short: as §1
# AgRvs167 = molecular target: AgRvs167
# In short: as §1
# AgSho1 = molecular target: AgSho1
# In short: as §1
# AgSla1-D1-D2 = molecular target: AgSla1-D1-D2
# In short: as §1
# AgSla1-D3 = molecular target: AgSla1-D3
# In short: as §1
# CaAbp1-D1 = molecular target: CaAbp1-D1
# In short: as §1
# CaAbp1-D2 = molecular target: CaAbp1-D2
# In short: as §1
# CaBbc1 = molecular target: CaBbc1
# In short: as §1
# CaBem1-D1 = molecular target: CaBem1-D1
# In short: as §1
# CaBzz1-D1 = molecular target: CaBzz1-D1
# In short: as §1
# CaBzz1-D2 = molecular target: CaBzz1-D2
# In short: as §1
# CaCyk3 = molecular target: CaCyk3
# In short: as §1
# CaFus1 = molecular target: CaFus1
# In short: as §1
# CaHof1 = molecular target: CaHof1
# In short: as §1
# CaHse1 = molecular target: CaHse1
# In short: as §1
# CaLsb1 = molecular target: CaLsb1
# In short: as §1
# CaLsb4 = molecular target: CaLsb4
# In short: as §1
# CaMyo5 = molecular target: CaMyo5
# In short: as §1
# CaNbp2 = molecular target: CaNbp2
# In short: as §1
# CaRvs167 = molecular target: CaRvs167
# In short: as §1
# CaRvs167-3 = molecular target: CaRvs167-3
# In short: as §1
# CaSho1 = molecular target: CaSho1
# In short: as §1
# CaSla1-D1-D2 = molecular target: CaSla1-D1-D2
# In short: as §1
# CaSla1-D3 = molecular target: CaSla1-D3
# In short: as §1
# ScAbp1 = molecular target: ScAbp1
# In short: as §1
# ScBbc1 = molecular target: ScBbc1
# In short: as §1
# ScBem1-D1 = molecular target: ScBem1-D1
# In short: as §1
# ScBzz1-D1 = molecular target: ScBzz1-D1
# In short: as §1
# ScBzz1-D2 = molecular target: ScBzz1-D2
# In short: as §1
# ScCyk3 = molecular target: ScCyk3
# In short: as §1
# ScFus1 = molecular target: ScFus1
# In short: as §1
# ScHof1 = molecular target: ScHof1
# In short: as §1
# ScHse1 = molecular target: ScHse1
# In short: as §1
# ScLsb1 = molecular target: ScLsb1
# In short: as §1
# ScLsb2 = molecular target: ScLsb2
# In short: as §1
# ScLsb3 = molecular target: ScLsb3
# In short: as §1
# ScLsb4 = molecular target: ScLsb4
# In short: as §1
# ScMyo3 = molecular target: ScMyo3
# In short: as §1
# ScMyo5 = molecular target: ScMyo5
# In short: as §1
# ScNbp2 = molecular target: ScNbp2
# In short: as §1
# ScPex13 = molecular target: ScPex13
# In short: as §1
# ScRvs167 = molecular target: ScRvs167
# In short: as §1
# ScSho1 = molecular target: ScSho1
# In short: as §1
# ScSla1-D1-D2 = molecular target: ScSla1-D1-D2
# In short: as §1
# ScSla1-D3 = molecular target: ScSla1-D3
# In short: as §1
# SpAbp1-D1 = molecular target: SpAbp1-D1
# In short: as §1
# SpBbc1 = molecular target: SpBbc1
# In short: as §1
# SpBzz1-D1 = molecular target: SpBzz1-D1
# In short: as §1
binder,measurement,setting,value
B1,SPOT peptide array binding signal intensity,SpBzz1-D2,0.25
same,SPOT peptide array binding signal intensity,SpCyk3,≤ 0
same,SPOT peptide array binding signal intensity,SpHof1,≤ 0
same,SPOT peptide array binding signal intensity,SpHof1-2,6.38
same,SPOT peptide array binding signal intensity,SpHof1-3,20.2
same,SPOT peptide array binding signal intensity,SpHse1,1.5
same,SPOT peptide array binding signal intensity,SpLsb1,≤ 0
same,SPOT peptide array binding signal intensity,SpLsb4,≤ 0
same,SPOT peptide array binding signal intensity,SpMyo1,670
same,SPOT peptide array binding signal intensity,SpNbp2,21
same,SPOT peptide array binding signal intensity,SpPex13,≤ 0
same,SPOT peptide array binding signal intensity,SpRvs167,≤ 0
same,SPOT peptide array binding signal intensity,SpSla1-D1-D2,8
same,SPOT peptide array binding signal intensity,SpSla1-D3,8.5
B2,SPOT peptide array binding signal intensity,AgAbp1,≤ 0
same,SPOT peptide array binding signal intensity,AgBbc1,5.5
same,SPOT peptide array binding signal intensity,AgBem1-D1,301
same,SPOT peptide array binding signal intensity,AgBzz1-D1,20
same,SPOT peptide array binding signal intensity,AgBzz1-D2,36.5
same,SPOT peptide array binding signal intensity,AgCyk3,≤ 0
same,SPOT peptide array binding signal intensity,AgFus1,336
same,SPOT peptide array binding signal intensity,AgHof1,113
same,SPOT peptide array binding signal intensity,AgHse1,229
same,SPOT peptide array binding signal intensity,AgLsb1,1.75
same,SPOT peptide array binding signal intensity,AgLsb4,16.5
same,SPOT peptide array binding signal intensity,AgMyo5,2.75
same,SPOT peptide array binding signal intensity,AgNbp2,120
same,SPOT peptide array binding signal intensity,AgRvs167,1.67
same,SPOT peptide array binding signal intensity,AgSho1,3070
same,SPOT peptide array binding signal intensity,AgSla1-D1-D2,≤ 0
same,SPOT peptide array binding signal intensity,AgSla1-D3,2.75
same,SPOT peptide array binding signal intensity,CaAbp1-D1,9.5
same,SPOT peptide array binding signal intensity,CaAbp1-D2,46
same,SPOT peptide array binding signal intensity,CaBbc1,14.5
same,SPOT peptide array binding signal intensity,CaBem1-D1,187
same,SPOT peptide array binding signal intensity,CaBzz1-D1,222
same,SPOT peptide array binding signal intensity,CaBzz1-D2,121
same,SPOT peptide array binding signal intensity,CaCyk3,4
same,SPOT peptide array binding signal intensity,CaFus1,670
same,SPOT peptide array binding signal intensity,CaHof1,2.75
same,SPOT peptide array binding signal intensity,CaHse1,168
same,SPOT peptide array binding signal intensity,CaLsb1,2.5
same,SPOT peptide array binding signal intensity,CaLsb4,590
same,SPOT peptide array binding signal intensity,CaMyo5,83.8
same,SPOT peptide array binding signal intensity,CaNbp2,355
same,SPOT peptide array binding signal intensity,CaRvs167,19.5
same,SPOT peptide array binding signal intensity,CaRvs167-3,≤ 0
same,SPOT peptide array binding signal intensity,CaSho1,1860
same,SPOT peptide array binding signal intensity,CaSla1-D1-D2,384
same,SPOT peptide array binding signal intensity,CaSla1-D3,205
same,SPOT peptide array binding signal intensity,ScAbp1,≤ 0
same,SPOT peptide array binding signal intensity,ScBbc1,3
same,SPOT peptide array binding signal intensity,ScBem1-D1,3
same,SPOT peptide array binding signal intensity,ScBzz1-D1,15.5
same,SPOT peptide array binding signal intensity,ScBzz1-D2,39.5
same,SPOT peptide array binding signal intensity,ScCyk3,5
same,SPOT peptide array binding signal intensity,ScFus1,526
same,SPOT peptide array binding signal intensity,ScHof1,11.2
same,SPOT peptide array binding signal intensity,ScHse1,267
same,SPOT peptide array binding signal intensity,ScLsb1,5.75
same,SPOT peptide array binding signal intensity,ScLsb2,2
same,SPOT peptide array binding signal intensity,ScLsb3,292
same,SPOT peptide array binding signal intensity,ScLsb4,67.5
same,SPOT peptide array binding signal intensity,ScMyo3,25
same,SPOT peptide array binding signal intensity,ScMyo5,2.25
same,SPOT peptide array binding signal intensity,ScNbp2,217
same,SPOT peptide array binding signal intensity,ScPex13,580
same,SPOT peptide array binding signal intensity,ScRvs167,5
same,SPOT peptide array binding signal intensity,ScSho1,1950
same,SPOT peptide array binding signal intensity,ScSla1-D1-D2,319
same,SPOT peptide array binding signal intensity,ScSla1-D3,538
same,SPOT peptide array binding signal intensity,SpAbp1-D1,2.5
same,SPOT peptide array binding signal intensity,SpBbc1,≤ 0
same,SPOT peptide array binding signal intensity,SpBzz1-D1,250
same,SPOT peptide array binding signal intensity,SpBzz1-D2,10.8
same,SPOT peptide array binding signal intensity,SpCyk3,4
same,SPOT peptide array binding signal intensity,SpHof1,369
same,SPOT peptide array binding signal intensity,SpHof1-2,1050
same,SPOT peptide array binding signal intensity,SpHof1-3,970
same,SPOT peptide array binding signal intensity,SpHse1,206
same,SPOT peptide array binding signal intensity,SpLsb1,1
same,SPOT peptide array binding signal intensity,SpLsb4,628
same,SPOT peptide array binding signal intensity,SpMyo1,106
same,SPOT peptide array binding signal intensity,SpNbp2,88
same,SPOT peptide array binding signal intensity,SpPex13,146
same,SPOT peptide array binding signal intensity,SpRvs167,22.8
same,SPOT peptide array binding signal intensity,SpSla1-D1-D2,20.5
same,SPOT peptide array binding signal intensity,SpSla1-D3,251

# Source: the supplement of paper PMC4466140
